In the library only some 1.5% were active in any assay of this set; here they are far more common.
PI4K2A block: qHTS for small molecular inhibitors of PI4K2A. Phosphatidylinositol 4-kinase type 2-alpha (Homo sapiens), Q9BTU6. purified PI4K2A, ADP-Glo luminescence, 1 h; active compounds read low. activity change, negative = inhibition, % at 76.9 µM. 420,000 tested, 0.13% active; in the data active means activity change below about -50%; inconclusive means mostly about -30% to -49%
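ADP-Glo luminescence measured ADP generated by PI4K2A enzyme (4 ug/mL before mixing) with 1.2 mM PI substrate (pre-mix) and 300 microM ATP (pre-mix). Tris pH7.5 buffer with MgCl2, Triton X-100; 1 h reaction at ambient temperature.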
GALK inh: qHTS Assay for Inhibitors of Human Galactokinase (GALK); P51570; 270,000 tested, 0.007% active; Potency, µM (highest dose often 57.5 µM), actives largely listed as inhibitors; Purified GALK, Kinase-Glo residual ATP luminescence; AID 1868, 2009
Target sequence (P51570 whole entry, looked up): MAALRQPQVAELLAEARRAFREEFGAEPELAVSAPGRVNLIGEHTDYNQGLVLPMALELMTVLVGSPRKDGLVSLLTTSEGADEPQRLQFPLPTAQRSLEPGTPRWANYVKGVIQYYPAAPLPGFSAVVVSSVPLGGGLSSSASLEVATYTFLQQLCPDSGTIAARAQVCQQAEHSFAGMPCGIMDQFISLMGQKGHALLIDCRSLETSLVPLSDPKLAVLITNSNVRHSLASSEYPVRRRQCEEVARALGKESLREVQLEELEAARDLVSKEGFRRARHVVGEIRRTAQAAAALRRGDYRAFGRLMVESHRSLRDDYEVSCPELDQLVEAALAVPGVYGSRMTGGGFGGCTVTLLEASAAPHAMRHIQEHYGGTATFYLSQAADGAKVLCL
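ATP-depletion format; final 35 uM ATP, 100 uM D-galactose, 5 nM enzyme; pH 8.0 HEPES/Mg2+ buffer; 60 min RT; luminescence read 10 min after detection reagent.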
Giardia killer: Small Molecules that selectively kill Giardia lamblia: qHTS; Giardia lamblia trophozoite viability; activity change, % at 7.66 µM, hits read low; 340,000 tested, 0.15% active; AID 540267, 2011; in the data active means activity change below about -80%; inconclusive means between about -30% and that limit;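 further: parasites exposed to compound for two days anaerobically before the ATP read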
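ATP-content bioluminescence gauges trophozoite survival. Cells (100/well) receive compound and incubate anaerobically for 48 hrs at 37 deg C; detection reagent follows for 15-30 min at room temperature.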
rTrxR1 inhibitor: qHTS Assay for Inhibitors of Mammalian Selenoprotein Thioredoxin Reductase 1 (TrxR1): qHTS. Thioredoxin reductase 1, cytoplasmic (Rattus norvegicus), O89049. recombinant rTrxR1, NADPH fluorescence consumption, selenite substrate. Potency, µM (top dose mostly 114 µM), most hits filed as inhibitors. 390,000 tested, 1% active; further: nearly all actives have a fitted effect of over 65% in size
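Rat TrxR1 (90 nM in the dispensed reagent) was pre-reduced with 400 uM NADPH for 5 min at room temperature, then incubated with compound for 15 min. After 400 uM selenite was added, NADPH fluorescence (Ex 340/Em 450 nm) was followed for 8 min.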
Coupling enz: qHTS Assay for Inhibitors of Fructose-1,6-bisphosphate Aldolase from Giardia Lamblia: Coupling assay counterscreen; coupling enzyme system counterscreen, AmpLite Red fluorescence; activity change, negative = inhibition, % at 58.2 µM, hits read low; 290,000 tested, 0.67% active; in the data active means activity change below about -30%
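Counterscreen of the coupled detection system alone, without aldolase: glyceraldehyde-3-phosphate coupling enzymes plus AmpLite Red readout. Compounds at 57.5 uM final, 10 min RT preincubation, 20 min RT reaction, fluorescence 525/598 nm.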
TrxR1 substrate: qHTS Assay for Substrates of Mammalian Selenoprotein Thioredoxin Reductase 1 (TrxR1): qHTS; 390,000 tested, 0.01% active; AID 588456, 2011; purified TrxR1 substrate turnover, NADPH consumption readout; Potency, µM (doses to about 114 µM); Thioredoxin reductase 1, cytoplasmic (Rattus norvegicus), O89049; further: nearly all actives have a fitted effect of over 50% in size
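Rat TrxR1, dispensed at 90 nM, was prereduced with 400 uM NADPH (final) for 5 min at ~22 deg C, then incubated with compound 15 min before 400 uM selenite. A first-read NADPH fluorescence drop versus no-compound background flagged substrates.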
A number is an active result; [ ] = another dose, or the depositor's remark. Unless noted, the call rests on the fitted dose curve; in most records, active means well fitted curve in the direction sought with a large enough effect; inconclusive means small, poorly fitted or top-dose-only effect, or another doubt; inactive means no such curve, though single readings can be large; an effect the other way counts as inactive or inconclusive.

`COc1ccccc1C(=O)Nc1nc2n(n1)C(c1ccc(F)cc1)C=C(c1ccc(Cl)cc1)N2` (centres undefined) gave PI4K2A block inactive, rTrxR1 inhibitor inactive and TrxR1 substrate inactive.
Screening C#CCNC(=O)C[C@@H]1C(=O)N2CCCC3=C2[C@@]1(C(=O)OCC)CCC3 returned PI4K2A block inactive.
Cc1ccc(C(=O)c2no[n+]([O-])c2C(=O)c2ccc(C)cc2)cc1 was read as PI4K2A block inactive, Giardia killer inactive, rTrxR1 inhibitor 0.89µM, Coupling enz inactive and TrxR1 substrate inactive.
Screening NC(=O)c1cc[n+](CC2=C(C(=O)[O-])N3C(=O)[C@@H](NC(=O)Cc4cccs4)[C@H]3SC2)cc1 returned PI4K2A block inactive.
CCCN1C(=O)S/C(=C\c2ccc(N3CCOCC3)cc2C)C1=O was read as GALK inh inactive and Coupling enz inactive.
For CC(=O)N1CCc2c(sc3c2c(=O)n(CCc2ccccc2)c(=O)n3Cc2cccc(C)c2)C1 the results were PI4K2A block inactive, rTrxR1 inhibitor inactive and TrxR1 substrate inactive.
C1=Cc2ccccc2/C1=C\c1ccc(/C=C2\C=Cc3ccccc32)cc1 was read as rTrxR1 inhibitor inactive and TrxR1 substrate inactive.
`CCCCCn1c(=O)[nH]c2cc(C(=O)N3CCN(c4cc(Cl)ccc4C)CC3)ccc2c1=O` gave PI4K2A block inactive, rTrxR1 inhibitor inactive and TrxR1 substrate inactive[2.29 µM].
For Nc1nc(CN2CCCCCC2)nc(Nc2ccccc2)n1 the results were PI4K2A block inactive, GALK inh inactive, Giardia killer inactive, rTrxR1 inhibitor 16µM, Coupling enz inactive and TrxR1 substrate inactive.
For COc1cc(NC(=O)Cn2c(C)cc(C)c(C#N)c2=O)cc(OC)c1 the results were PI4K2A block inactive, rTrxR1 inhibitor inactive and TrxR1 substrate inactive.
Screening CCCCC1=CC2=C(c3ccco3)C(=O)C(C)(OC(=O)c3ccc(OC)cc3)C(=O)C2=CN1CCOC (centres undefined) returned PI4K2A block inactive, GALK inh inactive, Giardia killer inactive, rTrxR1 inhibitor inconclusive, Coupling enz inactive and TrxR1 substrate inactive.
`CC(=O)c1c(O)cc(O)cc1O` gave PI4K2A block inactive, Giardia killer inactive, rTrxR1 inhibitor 3.5µM, Coupling enz inactive and TrxR1 substrate inactive.
For CN1CCN(c2cc(=O)n(C3CCCCC3)c(=O)[nH]2)CC1 the results were PI4K2A block inactive, GALK inh inactive, Giardia killer inactive, rTrxR1 inhibitor 25µM, Coupling enz inactive and TrxR1 substrate inactive.
CC(=O)Oc1oc(-c2ccccc2)nc1C=Nc1ccccc1 was read as PI4K2A block inactive, GALK inh inactive, Giardia killer inactive, rTrxR1 inhibitor 40µM and TrxR1 substrate inactive.
For COc1ccc(-c2cc(=O)c3c(OC)c(OC)c(OC)c(OC)c3o2)cc1OC the results were PI4K2A block inactive, GALK inh inactive, Giardia killer inactive, rTrxR1 inhibitor inactive, Coupling enz inactive and TrxR1 substrate inactive.
CC1(C)CC(=O)C(C(C2=C(O)CC(C)(C)CC2=O)c2cccs2)C(=O)C1 (centres undefined) was read as PI4K2A block inactive, GALK inh inactive, Giardia killer inactive, rTrxR1 inhibitor 6.3µM, Coupling enz inactive and TrxR1 substrate inactive.
CC(=O)c1sc2nc(-c3ccco3)ccc2c1N was read as PI4K2A block inactive, GALK inh inactive, Giardia killer inactive, rTrxR1 inhibitor 10µM, Coupling enz inactive and TrxR1 substrate inactive.
Screening O=C(/N=C1\NC(=O)C(F)(C(F)(F)F)S1)NC1CCCCC1 (centres undefined) returned PI4K2A block inactive, GALK inh inactive, Giardia killer inactive, rTrxR1 inhibitor 25.1µM, Coupling enz inactive and TrxR1 substrate inactive.
Screening Brc1ccc(/C=C2\C=Cc3ccccc32)cc1 returned rTrxR1 inhibitor 32µM and TrxR1 substrate inactive.
`CCc1cc[n+](-c2nc([O-])sc2C=O)cc1` gave PI4K2A block inactive, GALK inh inactive, Giardia killer inactive, rTrxR1 inhibitor inactive, Coupling enz -37.6 and TrxR1 substrate inactive.
For COc1cc(S(=O)(=O)Nc2ccc(C)cc2)ccc1N=Cc1c(C)c(C#N)c(=O)n(C)c1O the results were PI4K2A block inactive, GALK inh inactive, Giardia killer inactive, rTrxR1 inhibitor inactive, Coupling enz inactive and TrxR1 substrate inactive.
For CCOC(=O)CC[C@@]1(C(=O)OCC)C[C@@H](CC(=O)NCc2ccc(C)o2)C(=O)N2CCCC=C21 the results were PI4K2A block inactive.
Screening O=S(=O)(Nc1ccc(O)c2ccccc12)c1cccs1 returned PI4K2A block inconclusive, GALK inh inactive, Giardia killer inactive, rTrxR1 inhibitor inconclusive, Coupling enz -35 and TrxR1 substrate inactive.
Screening Nc1cc(OC(=O)c2ccco2)nn1S(=O)(=O)c1ccc(F)cc1 returned PI4K2A block inactive, GALK inh inactive, Giardia killer inactive, rTrxR1 inhibitor 7.1µM, Coupling enz inactive and TrxR1 substrate inactive.
For COc1ccccc1CN(C)C(=O)c1cccc(S(=O)(=O)N2CCCC2)c1 the results were PI4K2A block inactive, Giardia killer inactive, rTrxR1 inhibitor inactive and TrxR1 substrate inactive.
For Cc1ccc(NC(=O)/C=C\C(=O)NCC(=O)O)cc1C the results were PI4K2A block inactive, GALK inh inactive, Giardia killer inactive, rTrxR1 inhibitor 45µM, Coupling enz inactive and TrxR1 substrate inactive.
For O=C(c1ccc([N+](=O)[O-])o1)N1CCN(c2nc3ccc(F)cc3s2)CC1 the results were PI4K2A block inactive, Giardia killer -89, rTrxR1 inhibitor inconclusive and TrxR1 substrate inactive.
`CCN1CCN(c2cc(=O)n(C3CCCCC3)c(=O)[nH]2)CC1` gave PI4K2A block inactive, GALK inh inactive, Giardia killer inactive, rTrxR1 inhibitor inactive, Coupling enz inactive and TrxR1 substrate inactive.
COCC(=O)Nc1nc2n(n1)C(c1ccccc1Cl)CC(c1ccc(OC)cc1)N2 (centres undefined) was read as PI4K2A block inactive, GALK inh inactive, Giardia killer inactive, rTrxR1 inhibitor inconclusive, Coupling enz inactive and TrxR1 substrate inactive.
Screening Cc1ccc2oc(C(=O)N(C)Cc3ccc(C)o3)c(C)c2c1 returned PI4K2A block inactive, GALK inh inactive, Giardia killer inactive, rTrxR1 inhibitor 7.1µM, Coupling enz inactive and TrxR1 substrate inactive.
Screening O=C(NC1CC(=O)N(c2ccccc2)C1)c1ccc(S(=O)(=O)N2CCCCC2)cc1 (centres undefined) returned PI4K2A block inactive, rTrxR1 inhibitor inactive and TrxR1 substrate inactive.

Screens (PubChem)
